Test systems include SR leukemia; RPMI-8226 leukemia; OVCAR-8 ovarian; OVCAR-5 ovarian; OVCAR-4 ovarian; SK-OV-3 ovarian; IGROV1 ovarian; OVCAR-3 ovarian; HS 578T breast; NCI/ADR-RES ovarian; T-47D breast; BT-549 breast; MDA-MB-435 melanoma; SW-620 colon; MCF7 breast; HCT-116 colon; HCC-2998 colon; KM12 colon.
Common to all, as to assay: NCI-60 one-dose screen, 48 h (100 = growth as untreated, 0 = no growth, -100 = all killed)
What all share (settings): 10 µM unless noted

Each structure is given as a SMILES string. About 83,000 compounds went through this panel and 20% of them were active in at least one assay; those are over-represented in the sample as a whole.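 48-hour exposure, single concentration, 96-well plates; percent growth endpoint where 0 means no net growth. Active: below 10.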 A number with no mark means an inactive call. Calls of active or inactive are those of the source.

With `CC(=O)NC(C)(C)C(=O)N1CCC[C@H]1C(=O)NC(C)(C)C(=O)N[C@@H](C)C(=O)NC(C)(C)C(=O)NC(C)(C)C(=O)N[C@@H](CCC(N)=O)C(=O)NC(C)(C)C(=O)N[C@H](C(=O)NC(C)(C)C(=O)NCC(=O)N[C@@H](CC(C)C)C(=O)NC(C)(C)C(=O)N1CCC[C@H]1C(=O)N[C@H](C(=O)NC(C)(C)C(=O)NC(C)(C)C(=O)N[C@@H](CCC(N)=O)C(=O)N[C@@H](CCC(N)=O)C(=O)N[C@H](CO)Cc1ccccc1)C(C)C)C(C)C`, the growth in the assay on SR leukemia is 30.2% [4.25 µM]; with RPMI-8226 leukemia, -17.4% [4.25 µM] (active); in the assay with OVCAR-8 ovarian, 46.3% [4.25 µM]; with OVCAR-5 ovarian, 45.2% [4.25 µM]; in the assay on OVCAR-4 ovarian, 24.5% [4.25 µM]; in the assay with SK-OV-3 ovarian it was 17.1% [4.25 µM]. For the same molecule, the growth in the assay with IGROV1 ovarian was 46.4% [4.25 µM]; in the assay on OVCAR-3 ovarian, 26.3% [4.25 µM]; in the assay on HS 578T breast, 46% [4.25 µM]; in the assay on NCI/ADR-RES ovarian, 101% [4.25 µM]; in the assay with T-47D breast, 10% [4.25 µM]; in the assay on BT-549 breast, -56.1% [4.25 µM] (active). Besides, the growth in the assay with MDA-MB-435 melanoma is 17% [4.25 µM]; in the assay on SW-620 colon it was 45.5% [4.25 µM]; with MCF7 breast it was 12.4% [4.25 µM]; in the assay on HCT-116 colon it was 24.1% [4.25 µM]; with HCC-2998 colon, 39.7% [4.25 µM]; with KM12 colon, 35.7% [4.25 µM].

On to `N=c1c2cc(-c3ccccc3)oc2ncn1/N=C/c1ccccc1`, for which the growth is 16.4% in the assay on SR leukemia; 99.1% in the assay with RPMI-8226 leukemia; 96.9% in the assay on OVCAR-8 ovarian; 83.5% with OVCAR-5 ovarian; 93.2% in the assay on OVCAR-4 ovarian; 96.5% with SK-OV-3 ovarian. For the same molecule, the growth in the assay on IGROV1 ovarian is 63%; with OVCAR-3 ovarian it was 59.2%; in the assay with HS 578T breast it was 91.3%; with NCI/ADR-RES ovarian, 60.3%; with T-47D breast, 94%; in the assay on BT-549 breast it was 92.1%. In addition, the growth is 7.67% (active) in the assay with MDA-MB-435 melanoma; 60.1% with SW-620 colon; 50.4% in the assay with MCF7 breast; 65% in the assay with HCT-116 colon; 99% with HCC-2998 colon; 59% with KM12 colon.

`CC(=O)C1=NN(c2ccc(Cl)cc2)C(=O)CN1C`: the growth is 102% in the assay with SR leukemia; 115% in the assay on RPMI-8226 leukemia; 102% with OVCAR-8 ovarian; 95% with OVCAR-5 ovarian; 114% with OVCAR-4 ovarian; 113% in the assay on SK-OV-3 ovarian. For the same molecule, the growth in the assay with IGROV1 ovarian is 103%; with OVCAR-3 ovarian, 123%; in the assay on HS 578T breast, 107%; in the assay on NCI/ADR-RES ovarian, 105%; in the assay with T-47D breast, 96.6%; with BT-549 breast it was 96.6%. Moreover, the growth with MDA-MB-435 melanoma was 103%; with SW-620 colon, 106%; in the assay on MCF7 breast, 96.1%; with HCT-116 colon it was 99.8%; in the assay with HCC-2998 colon, 104%; in the assay on KM12 colon, 102%.

Take `COc1ccc(/C=C/C(=O)c2nnn(-c3ccc(C(=O)O)cc3)c2C)cc1OC`: the growth in the assay with SR leukemia was 95.4%; in the assay with RPMI-8226 leukemia it was 99.4%; in the assay with OVCAR-8 ovarian, 102%; with OVCAR-5 ovarian, 97.8%; in the assay with OVCAR-4 ovarian, 107%; with SK-OV-3 ovarian, 112%. Further, the growth was 96.1% in the assay with IGROV1 ovarian; 117% with OVCAR-3 ovarian; 102% with HS 578T breast; 106% with NCI/ADR-RES ovarian; 96.8% in the assay on T-47D breast; 95.7% in the assay with BT-549 breast. In addition, the growth with MDA-MB-435 melanoma is 101%; with SW-620 colon it was 110%; in the assay on MCF7 breast, 86.3%; in the assay with HCT-116 colon, 91.6%; in the assay on HCC-2998 colon, 106%; with KM12 colon it was 101%.

As for `N#Cc1c(-c2cccs2)cc(-c2cnccn2)nc1SCC(=O)NNC(=S)Nc1ccc(F)cc1`, the growth with SR leukemia was 85.1%; with RPMI-8226 leukemia it was 105%; with OVCAR-8 ovarian it was 104%; in the assay on OVCAR-5 ovarian, 109%; in the assay on OVCAR-4 ovarian it was 96.3%; in the assay on SK-OV-3 ovarian, 121%. For the same molecule, the growth in the assay on IGROV1 ovarian was 106%; in the assay on OVCAR-3 ovarian, 122%; in the assay on HS 578T breast, 109%; with NCI/ADR-RES ovarian it was 106%; in the assay on T-47D breast, 102%; in the assay with BT-549 breast, 118%. The growth in the assay on MDA-MB-435 melanoma was 101%; in the assay on SW-620 colon, 105%; with MCF7 breast, 86.1%; in the assay on HCT-116 colon, 102%; with HCC-2998 colon, 109%; in the assay with KM12 colon it was 101%.

With `NC(=O)N1N=C(c2cc3ccccc3oc2=O)CC1c1cn(-c2ccccc2)nc1-c1ccc(Cl)cc1` (centres undefined), the growth in the assay with SR leukemia is 44.2%; in the assay with RPMI-8226 leukemia, 48.4%; with OVCAR-8 ovarian, 37.1%; with OVCAR-5 ovarian, 64.9%; in the assay with OVCAR-4 ovarian, 34.9%; in the assay with SK-OV-3 ovarian it was 75.6%. Also, the growth was 28.8% with IGROV1 ovarian; 17.6% in the assay with OVCAR-3 ovarian; 65.1% in the assay on HS 578T breast; 29.3% with NCI/ADR-RES ovarian; 25.1% in the assay on T-47D breast; 68.7% in the assay on BT-549 breast. For the same molecule, the growth was 47.4% in the assay on MDA-MB-435 melanoma; 35.5% in the assay with SW-620 colon; 25.4% with MCF7 breast; 26.7% with HCT-116 colon; 57% with HCC-2998 colon; 34.5% with KM12 colon.

Consider `C/C(=N/Nc1nc(N/N=C(/C)c2ccc([N+](=O)[O-])cc2)nc(N2CCOCC2)n1)c1ccc([N+](=O)[O-])cc1`, for which the growth is 113% in the assay on SR leukemia; 64.7% with RPMI-8226 leukemia; 63.6% with OVCAR-8 ovarian; 95.5% in the assay on OVCAR-5 ovarian; 77.6% in the assay with OVCAR-4 ovarian; 113% in the assay on SK-OV-3 ovarian. The growth with IGROV1 ovarian is 93.8%; in the assay with OVCAR-3 ovarian, 88.4%; in the assay on HS 578T breast, 78.7%; in the assay on NCI/ADR-RES ovarian it was 68.7%; with T-47D breast it was 54.9%; in the assay on BT-549 breast it was 67.3%. The growth in the assay with MDA-MB-435 melanoma was 85%; in the assay with SW-620 colon, 95.5%; with MCF7 breast it was 74.1%; in the assay on HCT-116 colon, 70.6%; in the assay on HCC-2998 colon it was 96%; with KM12 colon, 82.2%.

Regarding `COc1cc(CNC(=O)Cc2ccccc2[N+](=O)[O-])ccc1OCC(=O)NO`, the growth is 97.4% in the assay on SR leukemia; 118% in the assay with RPMI-8226 leukemia; 101% in the assay with OVCAR-8 ovarian; 104% in the assay with OVCAR-5 ovarian; 116% in the assay with OVCAR-4 ovarian; 107% in the assay with SK-OV-3 ovarian. For the same molecule, the growth was 108% in the assay on IGROV1 ovarian; 126% in the assay with OVCAR-3 ovarian; 108% in the assay on HS 578T breast; 106% in the assay on NCI/ADR-RES ovarian; 103% in the assay with T-47D breast; 106% with BT-549 breast. Also, the growth was 106% in the assay on MDA-MB-435 melanoma; 110% in the assay on SW-620 colon; 95.1% in the assay with MCF7 breast; 107% with HCT-116 colon; 108% in the assay on HCC-2998 colon; 101% in the assay on KM12 colon.

The record behind these values is PubChem BioAssay (NCI).
